The source of these data is ChEMBL document CHEMBL1961873, “Compounds: GSK PKIS; Assays: Nanosyn kinase panel” (2012).

In test [1] the target is RAC-alpha serine/threonine-protein kinase (Homo sapiens) (UniProt P31749). As to conditions: at 0.1 µM.
For test [2] the target is unchanged. The settings on record: at 1 µM.
Test [3] deals with RAC-beta serine/threonine-protein kinase (Homo sapiens) (UniProt P31751). The settings on record: at 0.1 µM.
For test [4] the target is unchanged. As to conditions: at 1 µM.
In test [5] the target is RAC-gamma serine/threonine-protein kinase (Homo sapiens) (UniProt Q9Y243). As to conditions: at 0.1 µM.
RAC-gamma serine/threonine-protein kinase (Homo sapiens), sequence (Q9Y243 whole entry): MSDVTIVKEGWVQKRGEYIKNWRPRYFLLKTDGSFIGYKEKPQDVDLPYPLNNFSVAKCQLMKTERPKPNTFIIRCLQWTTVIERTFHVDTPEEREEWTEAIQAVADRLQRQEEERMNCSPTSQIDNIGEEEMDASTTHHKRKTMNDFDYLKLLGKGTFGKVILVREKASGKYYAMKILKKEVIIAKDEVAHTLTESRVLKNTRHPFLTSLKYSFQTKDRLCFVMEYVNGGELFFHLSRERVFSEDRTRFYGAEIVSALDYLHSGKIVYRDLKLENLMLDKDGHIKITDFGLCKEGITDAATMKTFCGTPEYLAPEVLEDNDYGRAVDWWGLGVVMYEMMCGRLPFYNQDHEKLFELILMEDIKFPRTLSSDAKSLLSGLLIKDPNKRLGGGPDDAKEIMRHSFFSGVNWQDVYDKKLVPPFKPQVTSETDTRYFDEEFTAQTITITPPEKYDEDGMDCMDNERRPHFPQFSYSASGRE
The target is the same in test [6]. As to conditions: at 1 µM.
In test [7] the target is G protein-coupled receptor kinase 6 (Homo sapiens) (UniProt P43250). The settings on record: at 0.1 µM.
G protein-coupled receptor kinase 6 (Homo sapiens), sequence (P43250 whole entry, looked up): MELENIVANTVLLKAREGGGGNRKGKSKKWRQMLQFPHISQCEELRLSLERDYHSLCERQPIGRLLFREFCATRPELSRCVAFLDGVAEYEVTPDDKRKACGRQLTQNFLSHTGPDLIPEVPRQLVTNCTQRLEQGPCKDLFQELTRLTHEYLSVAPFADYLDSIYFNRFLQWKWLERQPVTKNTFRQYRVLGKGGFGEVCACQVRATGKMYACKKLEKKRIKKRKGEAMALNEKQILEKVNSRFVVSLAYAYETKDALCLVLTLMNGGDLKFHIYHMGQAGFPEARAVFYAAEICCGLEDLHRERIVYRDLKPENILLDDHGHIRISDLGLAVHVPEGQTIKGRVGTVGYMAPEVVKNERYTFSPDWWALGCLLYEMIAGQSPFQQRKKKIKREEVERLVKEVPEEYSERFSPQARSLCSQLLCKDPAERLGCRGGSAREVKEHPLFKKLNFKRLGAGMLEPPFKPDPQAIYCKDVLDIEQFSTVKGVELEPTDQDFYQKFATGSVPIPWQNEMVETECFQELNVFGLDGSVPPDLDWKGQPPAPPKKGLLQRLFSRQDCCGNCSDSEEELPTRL
For test [8] the target is unchanged. The settings on record: at 1 µM.
Test [9] has as its target T1, Rhodopsin kinase GRK7 (Homo sapiens) (UniProt Q8WTQ7).
T1 sequence (whole entry): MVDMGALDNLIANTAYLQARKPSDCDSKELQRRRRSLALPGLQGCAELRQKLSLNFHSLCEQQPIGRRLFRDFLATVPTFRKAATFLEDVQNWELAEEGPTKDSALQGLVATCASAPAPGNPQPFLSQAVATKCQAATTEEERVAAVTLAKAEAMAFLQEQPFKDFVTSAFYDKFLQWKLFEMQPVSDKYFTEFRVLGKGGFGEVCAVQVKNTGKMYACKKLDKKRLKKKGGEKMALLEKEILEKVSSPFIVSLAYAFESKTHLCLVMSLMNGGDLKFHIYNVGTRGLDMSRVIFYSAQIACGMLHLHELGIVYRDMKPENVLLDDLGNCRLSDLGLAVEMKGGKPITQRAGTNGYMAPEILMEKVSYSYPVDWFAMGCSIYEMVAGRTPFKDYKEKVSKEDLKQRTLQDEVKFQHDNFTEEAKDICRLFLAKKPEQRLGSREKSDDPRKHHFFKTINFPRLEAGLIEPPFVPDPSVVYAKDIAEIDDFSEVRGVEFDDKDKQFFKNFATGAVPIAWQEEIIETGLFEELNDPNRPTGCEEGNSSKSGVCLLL
As to conditions: at 0.1 µM.

The target of test [10] is T1, Rhodopsin kinase GRK7 (Homo sapiens). As to conditions: at 1 µM.

The inhibition is the drop in the measured response relative to a control, in per cent.

RAC-alpha serine/threonine-protein kinase (Homo sapiens), sequence (P31749 whole entry): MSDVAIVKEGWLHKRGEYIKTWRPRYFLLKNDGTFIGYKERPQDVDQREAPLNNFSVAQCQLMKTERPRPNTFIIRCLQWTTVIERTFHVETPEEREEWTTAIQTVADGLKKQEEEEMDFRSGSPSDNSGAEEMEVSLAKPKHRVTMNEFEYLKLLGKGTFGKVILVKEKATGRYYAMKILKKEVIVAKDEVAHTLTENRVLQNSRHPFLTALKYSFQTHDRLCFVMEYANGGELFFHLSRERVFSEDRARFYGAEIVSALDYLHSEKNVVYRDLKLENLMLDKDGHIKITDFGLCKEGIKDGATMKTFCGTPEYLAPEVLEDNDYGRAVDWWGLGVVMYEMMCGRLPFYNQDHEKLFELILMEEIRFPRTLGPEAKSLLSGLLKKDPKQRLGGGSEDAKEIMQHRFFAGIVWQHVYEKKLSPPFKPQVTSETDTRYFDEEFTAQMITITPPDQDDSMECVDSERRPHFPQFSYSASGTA
RAC-beta serine/threonine-protein kinase (Homo sapiens), sequence (P31751 whole entry): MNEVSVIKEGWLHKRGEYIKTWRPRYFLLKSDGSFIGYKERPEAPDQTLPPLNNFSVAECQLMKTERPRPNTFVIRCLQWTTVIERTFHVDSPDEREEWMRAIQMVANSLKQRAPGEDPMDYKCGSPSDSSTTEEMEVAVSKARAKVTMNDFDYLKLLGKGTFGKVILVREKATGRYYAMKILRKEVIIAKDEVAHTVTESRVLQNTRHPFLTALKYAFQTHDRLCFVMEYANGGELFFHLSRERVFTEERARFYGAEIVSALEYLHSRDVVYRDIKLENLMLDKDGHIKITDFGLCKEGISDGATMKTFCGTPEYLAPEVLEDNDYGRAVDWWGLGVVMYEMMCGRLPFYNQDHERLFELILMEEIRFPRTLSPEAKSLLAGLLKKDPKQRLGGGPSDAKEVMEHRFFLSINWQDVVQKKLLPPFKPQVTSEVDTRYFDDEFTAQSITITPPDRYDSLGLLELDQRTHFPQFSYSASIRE

For `CCCN1CCC=C(c2ccc(Nc3nc(Nc4ccccc4C(N)=O)c4cc[nH]c4n3)c(C)c2)C1`, the inhibition was 0.97% in [1]; 1.22% in test [2]; 1.3% in test [3]; 1.5% in [4]; -0.2% in test [5]; 5.51% in test [6]. The inhibition came to 6.79% in [7], 31.4% in [8], 11.2% in [9] and 20.5% in test [10].
`COc1cc2ncn(-c3cc(OCc4ccccc4C(F)(F)F)c(C(N)=O)s3)c2cc1OC`: the inhibition in test [1] was -2.43%; in [2], -2.44%; in test [3], -2.6%; in [4] it was -2.54%; in test [5] it was -3.14%; in test [6] it was -1.66%. The inhibition in test [7] is 0.88%; in test [8], 0.91%; in test [9], 9.69%; in test [10] it was 6.72%.
For `O=C(Nc1n[nH]c2nc(-c3ccco3)c(Br)cc12)C1CC1`, the inhibition is 0.59% in [1]; 0.53% in test [2]; 2.1% in test [3]; 2.15% in test [4]; 0.47% in test [5]; 1.46% in test [6]. Also, the inhibition in test [7] was -0.71%; in test [8] it was -0.55%; in [9], 3.55%; in test [10], 4.09%.
With `CN(C)c1cc2c(Nc3ccc4nc(Cc5ccccc5)[nH]c4c3)ncnc2cn1`, the inhibition in [1] is 1.02%; in [2] it was 0.52%; in test [3] it was 2.3%; in test [4] it was 2.71%; in test [5], 1.37%; in test [6], 3.27%. For the same compound, the inhibition was 2.98% in test [7], 6.85% in test [8], 20.5% in test [9] and 22.6% in [10].
As for `COc1ccc(COc2ccc(Cc3cnc(N)nc3N)cc2OC)cc1`, the inhibition in test [1] is 0.82%; in test [2], -0.15%; in test [3] it was 0.33%; in test [4], -0.17%; in test [5], 0.61%; in test [6], 0.93%. Further, the inhibition in test [7] is -3%; in [8] it was -5.27%; in test [9], 11%; in [10], -7.03%.
As for `Cc1cc(O)cc(C)c1/C=C/c1cncc(-c2nn[nH]n2)c1`, the inhibition was -2.92% in [1]; -4.1% in [2]; -1.95% in test [3]; -2.32% in test [4]; -2.52% in [5]; -2.46% in test [6]. Also, the inhibition in [7] is 1.06%; in test [8] it was 5.14%; in test [9], 2.35%; in test [10] it was 4.65%.
For `O=C1NC(=O)C(c2ccccc2Cl)=C1Nc1cccc(O)c1`, the inhibition in test [1] is 0.96%; in [2], 1.06%; in test [3] it was 1.74%; in test [4] it was 1.48%; in test [5], 0.92%; in [6], 1.56%. Also, the inhibition in [7] is 1.82%; in [8] it was 2.13%; in test [9] it was 1.36%; in [10] it was -6.28%.
As to `COc1ccc(-c2coc3ncnc(N)c23)cc1`, the inhibition is 0.76% in [1]; 0.76% in test [2]; 2.07% in test [3]; 1.94% in test [4]; 0.3% in test [5]; 2.05% in [6]. Further, the inhibition is 1.34% in [7], 1.56% in test [8], 3.57% in [9] and 9.28% in test [10].
Consider `COc1cc2ncn(-c3cc(O[C@@H](C)c4ccccc4Cl)c(C(N)=O)s3)c2cc1OC`, for which the inhibition stood at 0.32% in test [1]; 1.3% in test [2]; 1.65% in test [3]; 1.94% in test [4]; 1.85% in [5]; 1.32% in [6]. The inhibition in [7] worked out at 0.89%; in test [8], 2.39%; in [9], 9.14%; in test [10] it was 4.64%.
`COc1cc(C=NNc2ncnc3c2cnn3-c2ccccc2)ccc1O`: the inhibition in [1] is 0.7%; in test [2], -1.12%; in test [3], 2.4%; in [4], -2.91%; in test [5], 1.08%; in test [6], -1.19%. Besides, the inhibition was 1.52% in [7], -6.34% in test [8], -0.04% in test [9] and -4.38% in test [10].
As to `COc1ccc(-c2nn3ncccc3c2-c2ccnc(Nc3ccc(Cl)c(C(F)(F)F)c3)n2)cc1`, the inhibition in [1] is 0.26%; in test [2] it was 0.27%; in [3], 1.16%; in test [4], 0.96%; in test [5] it was 3.64%; in test [6], -0.03%. The inhibition in test [7] was 6.26%; in [8], 9.79%; in test [9], 4.07%; in [10], 8.67%.
In the case of `COc1ccccc1Nc1ncc(-c2ccccc2)o1`, the inhibition in test [1] stood at 1.37%; in [2], 1.71%; in test [3] it was 0.6%; in test [4], 2.82%; in test [5], 0.12%; in [6], 3.9%. Besides, the inhibition in test [7] came out at 2.46%; in test [8], 3.95%; in test [9], 10.1%; in [10], 2.31%.
Turning to `[O-][S+]1CCN(Cc2ccc(-c3ccc4ncnc(Nc5ccc(OCc6ccccc6)c(F)c5)c4c3)o2)CC1`, the inhibition was 0.83% in test [1]; -0.19% in [2]; 2.53% in test [3]; 0.9% in [4]; 0.99% in test [5]; 1.21% in test [6]. Moreover, the inhibition in [7] was 3.78%; in [8], -2.01%; in test [9] it was 1.86%; in [10], -0.58%.
Take `Cc1nn(C)c2cc(N(C)c3ccnc(Nc4cccc(S(N)(=O)=O)c4)n3)ccc12`: the inhibition was 0.47% in test [1]; 0.23% in test [2]; 1.6% in test [3]; 2.15% in test [4]; 1.22% in test [5]; 1.54% in [6]. Besides, the inhibition stood at 3.92% in [7], 3.28% in [8], 2.2% in [9] and 10.5% in [10].
Consider `CCn1c(-c2nonc2N)nc2c(C#CC(C)(C)O)nc(CN3CCCC3)cc21`, for which the inhibition is 8.37% in test [1]; 54.9% in test [2]; 10% in test [3]; 55.5% in test [4]; 18.8% in [5]; 78.7% in test [6]. For the same compound, the inhibition in [7] was -2.28%; in test [8], -0.02%; in [9], -4.34%; in test [10], 3.4%.
For `CS(=O)(=O)Nc1ccc(N/C=C2\C(=O)Nc3ccccc32)cc1`, the inhibition is -2.28% in test [1]; -2.1% in test [2]; -3.92% in [3]; -2.28% in test [4]; -3.25% in test [5]; 1.91% in test [6]. Besides, the inhibition in [7] is -1.94%; in test [8], 0.5%; in test [9], -1.39%; in test [10] it was -5.45%.
Turning to `c1cnn2ncc(-c3ccnc(Nc4ccc5c(c4)OCCO5)n3)c2c1`, the inhibition worked out at 0.86% in test [1]; 0.95% in test [2]; 2.29% in [3]; 1.47% in [4]; 1.09% in test [5]; 2.1% in [6]. The inhibition was determined as 7.21% in test [7], 4.01% in [8], 4.35% in test [9] and 2.89% in test [10].
